# From PubChem
# An excerpt weighted towards active compounds, which were near 1.8% of everything screened.
# BH1578 lux ind: inducers of Vibrio cholerae quorum light production without autoinducers; V. cholerae BH1578 lux reporter, luminescence, 6 h; activation, % at 18.7 µM; 0.16% of 350,000 active; AID 588436; in the data active means activation mostly above about 9.7%, no sharp cut-off
# MazF activator: activators of E. coli MazEF toxin-antitoxin RNase; FAM/BHQ RNA-DNA oligo cleavage fluorescence, 5 h; 0.32% of 350,000 active; activation, % at 20 µM; AID 504720; in the data active means activation above about 50%
# Target sequence (P0AE70 whole entry, looked up): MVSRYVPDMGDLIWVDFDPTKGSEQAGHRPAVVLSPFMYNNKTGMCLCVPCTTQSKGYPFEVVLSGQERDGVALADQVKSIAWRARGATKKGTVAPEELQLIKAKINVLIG
# Yp Topo-I inh: blocks Yersinia pestis topoisomerase I activity. Y. pestis Topo-I cleavage product accumulation, plate reader. activity, % at 10 µM. 0.064% of 360,000 active. AID 504884; in the data active means activity above about 50%, passing the limit was not always enough
# PrPC TRFRET: reduces human prion protein on the cell surface; P04156; cell surface PrPC, TR-FRET read-out; inhibition, % at 13.8 µM; 0.43% of 370,000 active; AID 720596; in the data active means inhibition above about 24%; further: 0% = median of the test wells and 100% = reference compound wells
# CCHF vOTU inh-1: blocks the CCHF virus ovarian tumor domain protease; 0.55% of 370,000 active; CCHFV vOTU protease, Pep-AMC fluorescence; inhibition, % at 11.5 µM; AID 651958; further: 0% = vehicle wells with enzyme and 100% = no enzyme wells
# DUSP3 inh: DUSP3 (human) phosphatase inhibition | 0.52% of 290,000 active | inhibition, % at 13.3 µM | recombinant VHR phosphatase, pNPP absorbance; in the data active means inhibition above about 50%
# Target sequence (P51452 whole entry, looked up): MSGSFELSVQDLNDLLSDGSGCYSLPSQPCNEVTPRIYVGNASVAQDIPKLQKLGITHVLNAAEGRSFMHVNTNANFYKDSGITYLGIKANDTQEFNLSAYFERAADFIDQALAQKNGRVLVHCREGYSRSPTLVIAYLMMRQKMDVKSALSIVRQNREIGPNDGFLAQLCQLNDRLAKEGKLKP
# CCHF vOTU inh-2: confirmation of CCHF virus vOTU protease inhibitors | AID 686976 | 17% of 1,900 active | Recombinant CCHFV vOTU, Pep-AMC fluorescence | shares compounds with CCHF vOTU inh-1 | inhibition, % at 11.5 µM
# * hit, by the source's call; i = inactive; · = not tested or not shown. Unless noted, no stated cut-off is given here; in the data, active means inhibition above about 30%; inactive means the rest.
SMILES,BH1578 lux ind,MazF activator,Yp Topo-I inh,PrPC TRFRET,CCHF vOTU inh-1,DUSP3 inh,CCHF vOTU inh-2
CCN(CC)C(=O)CC[C@@H]1CC[C@]2(CCCN(C(=O)C(C)(C)C)C2)O1,·,·,·,6.3,2.3,·,·
CCOC(=O)Cc1csc(NC(=O)CSc2nnc(-c3ccc(NS(=O)(=O)CC)cc3)o2)n1,-3.2,-3.7,2.1,-7.4,11.3,·,·
CC1CCc2sc(C(=O)N(C)CC(=O)Nc3cccc(F)c3)cc2C1 (centres undefined),-0.4,-8.2,23.8,7.1,29.8*,12.5,-5.3
O=C(NCCCn1ccnc1)c1noc2c1CCc1ccccc1-2,-0.5,-2.8,5.9,6.9,38.7*,12.0,21.5
Cc1cccc(COC[C@H](CC(C)C)N2CCN(C(=O)c3ccc(C(C)(C)C)cc3)CCC2=O)c1,·,·,·,7.7,30.5*,·,0.5
CC(C)NC(=O)c1cc2c(=O)n3ccccc3nc2s1,1.9,-3.6,0.9,-27.1,-318.8,20.1,·
Cn1c(O)c(C=NC2CCN(Cc3ccccc3)CC2)c(=O)[nH]c1=O,-0.8,11.9,3.4,2.8,7.9,-3.1,·
O=C(O)c1cccc(Cn2c(Cl)c(/C=N/NC(=O)c3ccc(O)cc3)sc2=O)c1,-2.3,-3.1,-6.0,-14.2,31.1*,20.5,-3.6
Cc1ccc2c(c1)N(CCCC(=O)NCc1ccc(F)cc1)C(=O)CO2,·,·,·,-4.2,-4.6,·,·
CCCCCCCCCC(=O)N[C@@H]1c2cc(OC)c(OC)cc2C[C@H]1O,-1.5,1.7,29.4,-3.7,31.3*,·,-0.7
CCC(NC(=O)c1ccccc1NC(=O)C(C)(C)C)C(=O)N1CCCC1 (centres undefined),-0.1,5.5,-14.0,-11.6,6.1,2.2,·
O=C(CCc1nc2ccccc2s1)OCc1ccccc1F,-0.2,-4.1,11.3,-2.1,8.6,30.5,·
CSc1ccccc1NC(=O)CN(C)C(=O)Cc1c(F)cccc1Cl,-5.6,0.4,9.5,-4.0,-1.9,16.3,·
COc1ccc(/C=N/NC(=O)c2nn(-c3ccc(Cl)cc3)c(=O)c3c(N)scc23)cc1,·,11.2,-1.7,-20.3,33.0*,14.5,38.6*
CCCCNC(=O)C(NC(=O)Cc1cc(C(F)(F)F)cc(C(F)(F)F)c1)C(=O)c1ccccc1 (centres undefined),·,·,·,-6.8,29.7*,·,0.9
Cc1[nH]n(-c2ccccc2)c(=O)c1C(c1ccc(C(=O)O)cc1)c1c(C)[nH]n(-c2ccccc2)c1=O,-3.7,-1.8,-3.2,-8.2,71.2*,1.7,-11.3
COc1ccc(S(=O)(=O)N2CCN(Cc3ccc(Cl)cc3)CC2)cc1,i,-7.7,19.5,0.6,33.2*,4.8,-0.4
Cc1cccc(OCC(=O)Nc2cc(NC(=O)COc3cccc(C)c3)cc(C(=O)O)c2)c1,i,-7.0,9.7,6.1,9.6,38.8,·
CCCNC1=C(N(C(C)=O)c2cccc(F)c2)C(=O)c2ccccc2C1=O,-0.2,-1.6,31.0,-37.0,70.0*,-11.0,46.0*
O=C(CCN1CCCO1)N1CCCC(N2CCN(c3ccccc3F)CC2)C1 (centres undefined),i,9.2,-3.6,-7.4,20.7,34.8,·
CCCN(C(=O)c1cn(CCC)c2ccccc12)c1ccc(Oc2cccnc2)cc1,·,·,·,18.6,38.3*,·,2.6
CC(=O)N(c1ccccc1C)c1ccccc1C,i,5.0,1.3,-5.2,33.6*,·,-9.9
COC(=O)COc1ccc(S(=O)(=O)NCc2ccc3c(c2)OCO3)cc1C,-1.8,10.5,-1.8,6.3,-4.1,-4.9,·
Cc1nnc(N/N=C/c2ccc(O)c([N+](=O)[O-])c2)[nH]c1=O,-5.1,-6.0,-1.6,-7.0,32.5*,28.2,6.4
COc1cccc(NS(=O)(=O)c2ccc3c(c2)C2C=CCC2C(c2ccc(C(=O)O)cc2)N3)c1 (centres undefined),-0.1,-0.7,-11.7,-1.7,41.1*,14.7,24.2
SMILES,BH1578 lux ind,MazF activator,Yp Topo-I inh,PrPC TRFRET,CCHF vOTU inh-1,DUSP3 inh,CCHF vOTU inh-2
CC1(C)CC(=O)C2=C(C1)c1c(ccc3ccccc13)NC2c1cc([N+](=O)[O-])cc([N+](=O)[O-])c1O (centres undefined),-0.7,6.4,-5.2,0.2,44.2*,9.1,13.6
Cc1ccccc1OCC(=O)N1N=C(C(F)(F)F)CC1(O)C(C)(C)C (centres undefined),-2.5,0.5,11.7,0.7,33.5*,-9.6,9.6
FC(F)(F)c1nc(NCc2ccccc2)c2nnn(Cc3ccccc3)c2n1,0.8,9.9,-1.8,-0.8,10.7,9.2,·
N#C/C(=C/c1ccc([N+](=O)[O-])cc1)C(N)=O,i,-8.4,-0.7,6.2,33.8*,6.3,-24.2
Cc1ccc(-n2c(SCC(=O)N(C)C)nnc2-c2ccco2)cc1,-0.6,10.3,1.1,-0.4,1.0,13.0,·
COC(=O)c1nc(-c2ccc3c(n2)C(=O)C(N)=C(OC)C3=O)c(N)c(-c2ccc(OC)c(OC)c2O)c1C,11.5,-2.7,-5.5,-1.3,37.2*,0.4,105.8*
COc1ccc(/C=N/NC(=O)c2nn(-c3ccccc3)c(=O)c3c(N)scc23)cc1,0.2,16.5,-10.0,-32.6,50.1*,-4.3,91.1*
CCCN1CCS(=O)(=O)N(Cc2cn(Cc3ccc(C)cc3)nn2)C(C(=O)OC)C1 (centres undefined),·,·,·,8.8,9.0,·,·
O=C(COC(=O)c1ccc([N+](=O)[O-])s1)NCc1ccc(F)cc1,-0.1,-1.5,2.8,-23.5,71.3*,1.3,77.4*
COC(=O)C1=C(C)N(C)C(=NCC2CC2)NC1c1ccc(F)cc1 (centres undefined),·,·,·,-6.4,-8.9,·,·
C=CCN1[C@H](C#N)[C@@H](c2ccc(C#Cc3ccccc3OC)cc2)[C@H]1CO,·,·,·,-0.9,4.8,·,·
CCCCn1c(N)c(Sc2ccccc2)c(=O)[nH]c1=O,-0.1,9.0,-9.6,-2.5,0.3,18.7,·
CC1=NN(c2ccccc2)C(=O)C1C=Nc1ccc(N(C)C)cc1 (centres undefined),-0.5,-9.6,-15.0,-3.2,30.2*,40.8,2.1
O=C1OCCN1/N=C/c1ccc([N+](=O)[O-])o1,8.3,-5.3,-3.6,-42.3,34.8*,-6.8,0.4
CC(C)(C)S(=O)N1Cc2cc(C(=O)N3CCc4ccccc4C3)nc(-c3cccc(-c4cccnc4)c3)c2[C@@H]1CCO (some centres undefined),·,·,·,-5.7,37.4*,·,9.1
COc1ccc(C(=O)N/N=C(\C)c2ccc3c(c2)C2C=CCC2C(c2ccccc2)N3)cc1 (centres undefined),-3.3,8.4,-0.5,·,·,12.7,·
COc1ccc(C(=O)C2CCCN(C(=O)c3cccc(N4CCCC4=O)c3)C2)cc1OC (centres undefined),-0.4,10.3,9.3,-2.3,34.6*,-9.2,-17.1
CCOC(=O)C(CNc1ccc(O)cc1)NC(=O)c1ccccc1 (centres undefined),·,·,·,-11.9,48.9*,·,-0.5
O=S(=O)(c1cccs1)N1CCC(c2cn3ccccc3n2)CC1,·,·,·,-3.1,-12.1,·,·
CCCCCCCCNc1ncnc2[nH]ncc12,·,3.3,4.2,16.6,2.4,·,·
CCOc1cccc(CNc2ccc(O)cc2)c1OCc1ccc(Cl)cc1,i,6.2,11.2,-3.1,31.0*,9.1,-2.0
C=CCN(C(=O)[C@@H](C)[C@@H](O)c1ccc(Cl)cc1)c1ccccc1,·,·,·,8.1,-4.6,·,·
CCN(c1cccc(C)c1)S(=O)(=O)c1ccc2c(c1)CCN2C(C)=O,i,-7.3,17.9,-6.0,2.1,8.5,·
